Source: PubChem (National Center for Advancing Translational Sciences (NCATS))
HttQ103 aggreg: mutant huntingtin aggregation inhibition; Potency, µM (doses to about 46.1 µM), usual class: inhibitors; actives 1.1% (n = 220,000); AID 1688; PC12 HttQ103-GFP aggregates, Acumen cytometry, 40 h; further: nearly all actives have a fitted effect of over 60% in size
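Compounds (qHTS titration) were added to PC12 cells expressing an ecdysone-driven HTT exon 1 Q103–GFP fusion after induction with 100 nM tebufenozide. Aggregate formation was measured as GFP objects in cell lysates.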
CBFb RUNX1 block: blocks binding between human CBF-beta and RUNX1; Potency, µM (highest dose often 59.8 µM), usual class: inhibitors; 230,000 tested, under 10 active; AID 1477; AlphaScreen CBFb-His/RUNX1-biotin binding, biochemical; Q01196+Q13951
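AlphaScreen proximity signal reports loss of binding between His-tagged CBF-beta and biotin-labelled RUNX1, each at 30 nM. Proteins are pre-associated for 20 minutes, compounds added for 15 minutes, then beads for 90 minutes, all at ambient temperature.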
HTT cytoprotect: cytoprotection in Huntington HTT-Q103 PC12 cell model; PC12 HTT-Q103 induced, cytoprotection, ATP luminescence, 40 h; Potency, µM (doses to about 56.4 µM), actives largely listed as activators; actives 0.14% (n = 230,000); AID 1471; further: nearly all actives have a fitted effect of over 45% in size
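Stable PC12 Q103-GFP cells in serum-supplemented, phenol red-free DMEM; induction by tebufenozide at 100 nM final; compound dose series; cell viability quantified luminescently from ATP.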
LMNA splice mod: modulators of lamin A splicing | actives 0.01% (n = 200,000) | Potency, µM (series often up to 46.1 µM), usual class: inhibitors | HeLa LMNA splicing GFP/RFP minigene ratio, 48 h; active means well fitted inhibition curve with a large enough effect in the signal ratio, with a control signal flat, not every such curve was filed as active; inconclusive means small, poorly fitted or top-dose-only effect, or effect the other way, or a change in a side signal; the % refers to the signal ratio
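Read-out is the ratio of GFP to DsRed2 object intensity, acquired by 488 nm laser-scanning cytometry on HeLa lamin A-EGFP minigene reporter cells. Compound incubation 48 hrs at 37 °C in Opti-MEM with 2% FBS; DMSO 0.5% final.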
NPSR antag: blocks cAMP signaling of the human neuropeptide S receptor | Potency, µM (doses to about 38.3 µM), most hits filed as inhibitors | actives 1% (n = 220,000) | Q6W5P4 | CHO-NPSR cells, cAMP TR-FRET, antagonist mode; further: nearly all actives have a fitted effect of over 50% in size
Target sequence (Q6W5P4 whole entry, looked up): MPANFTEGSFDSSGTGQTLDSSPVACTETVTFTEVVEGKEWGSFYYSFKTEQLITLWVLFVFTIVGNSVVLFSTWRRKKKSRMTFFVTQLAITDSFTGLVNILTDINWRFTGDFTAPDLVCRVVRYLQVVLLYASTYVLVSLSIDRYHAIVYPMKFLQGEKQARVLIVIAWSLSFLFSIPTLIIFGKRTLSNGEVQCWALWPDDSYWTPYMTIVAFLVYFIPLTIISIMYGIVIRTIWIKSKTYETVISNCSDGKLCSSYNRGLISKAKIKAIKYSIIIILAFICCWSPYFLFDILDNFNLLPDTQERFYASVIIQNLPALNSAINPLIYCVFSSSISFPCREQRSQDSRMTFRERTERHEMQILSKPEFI
MBNL1-CUG inh: blocks human MBNL1 binding to CUG repeat RNA | TR-FRET MBNL1-His/biotin-(CUG)12 binding, 665/545 ratio | actives 0.036% (n = 280,000) | Potency, µM (titrated, usually from 57.5 µM), actives largely listed as inhibitors | Q9NR56; active means well fitted inhibition curve with a large enough effect in the signal ratio, with a control signal flat, not every such curve was filed as active; inconclusive means small, poorly fitted or top-dose-only effect, or effect the other way, or a change in a side signal; inactive means no such curve, though single readings can be large or run the other way; the % refers to the signal ratio
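TR-FRET readout: Ex 340 nm, 665/545 nm emission ratio, normalized to buffer-only (basal) and MBNL1-(CUG)12 controls. Complex of MBNL1-His with Biotin-(CUG)12, compounds 92 nM–58 uM, incubated 60 min at room temperature.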
Hits are given with their value; – = inactive; ? = inconclusive; · = no result shown; [ ] = remark or other dose. An excerpt weighted towards active compounds, which were near 1.1% of everything screened. Unless noted, the call rests on the fitted dose curve; in most records, active means well fitted curve in the direction sought with a large enough effect; inconclusive means small, poorly fitted or top-dose-only effect, or another doubt; inactive means no such curve, though single readings can be large; an effect the other way counts as inactive or inconclusive.

SMILES | HttQ103 aggreg | CBFb RUNX1 block | HTT cytoprotect | LMNA splice mod | NPSR antag | MBNL1-CUG inh
N[C@H](C(=O)O)[C@H](N)C(=O)O | · | · | –[10 µM] | · | · | ·
O=C(Nc1n[nH]c(C2CCCCC2)n1)C1CCCCC1 | 4.5µM | – | – | – | – | –
CCCCCCCCCCCCCC[n+]1ccc(C)cc1 | 22.4µM | · | – | · | · | ·
Cc1c(C)c2cc(Cl)c(O)c(CN(C)C)c2oc1=O | – | – | – | – | – | –
NC(=O)[C@@H]1CCCN1Cc1ccc2c(c1)OCO2 | · | · | –[10 µM] | · | · | ·
CS(=O)(=O)c1nc(-c2ccc(Br)cc2)cc(-c2ccccc2)c1C#N | – | – | – | ? | 7.9µM | –
Cc1ccc(S(=O)(=O)N2CCc3nc(COc4ccccc4)c4c(c3C2)CO[C@@H](C)C4)cc1 | · | –[13.1 µM] | –[10 µM] | ? | · | ·
N#Cc1c(-c2ccc(Br)cc2)cc(-c2cccnc2)nc1N | – | ? | –[10 µM] | – | – | ·
Cc1cccc2cc(C#N)c(SCC(=O)NCc3cccs3)nc12 | – | – | –[10 µM] | – | 7.9µM | ·
C=CCNCC(=O)N1N=C(c2ccc3ccccc3c2)CC1c1ccc(OC)cc1 (configuration not stated) | 13µM | – | –[10 µM] | ? | – | –
COc1ccc(-c2nc(-c3ccccc3)c(Nc3c(C)cccc3C)o2)cc1 | · | – | – | · | · | ·
O=C(Cn1c(=O)oc2ccccc21)Nc1ccc(Br)cc1 | · | · | · | · | · | –
CCOc1c(Br)ccc2c1sc1nc[nH]c(=O)c12 | 11µM | – | –[10 µM] | – | – | –
COc1ccc(-c2nn(-c3ccccc3)cc2C(=O)NC(=S)NNC(=O)c2ccncc2)cc1 | 10µM | ? | – | · | – | –
Cc1nn(C(=O)c2cccc(F)c2)c(C)c1S(=O)(=O)N1CCCCCC1 | · | · | · | – | · | ·
COc1ccc(C(=O)/C(C#N)=N/Nc2ccccc2[N+](=O)[O-])cc1 | ? | – | –[10 µM] | ? | – | –
CCCOc1ccc(-c2nn(-c3ccccc3)cc2/C=C2\SC(N)=NC2=O)cc1 | – | – | –[10 µM] | – | 4µM | ·
O=C(N/N=C/c1ccccc1[N+](=O)[O-])c1ccc2c(c1)OCCO2 | –[9.22 µM] | – | –[10 µM] | · | – | ?
COc1cccc(/C=N/NC(=O)CSc2nnc(C)n2-c2ccccc2)c1O | 7.9µM | – | – | ? | – | –
Cc1ccc(C(C(=O)NCC2CCCO2)N(Cc2ccccc2)C(=O)c2ccc(-c3ccccc3)[nH]2)o1 (configuration not stated) | 0.126µM | – | · | ? | – | –
CC1CCCc2sc3ncn(N)c(=N)c3c21 (configuration not stated) | 1.4µM | – | – | – | – | –
CCOC(=O)c1c(NC(=O)c2ccco2)sc2c1CCCCC2 | – | – | – | – | ? | –
CC(=O)OCC(=O)Nc1ccc([N+](=O)[O-])cc1Cl | – | – | – | · | – | ·
Cc1ccc(SCCNC(=O)c2ccc(C)c(S(=O)(=O)Nc3ccccc3C)c2)cc1 | 18µM | – | – | – | ? | –
N#Cc1cc2sc3nnc(-c4ccncc4)n3c2cc1C#N | · | – | 13µM | ? | – | ?
C=C[C@@H]1[C@@H](C)[C@H](C)C(=O)C([C@H](O)C(C)C)[C@@H]1C (some centres not stated) | · | – | · | · | · | ·
CC(=O)NC(c1ccccc1)c1cc(Cl)c2cccnc2c1O (configuration not stated) | · | · | · | · | · | –
N=C1[C@@H](O)[C@]2(I)c3ccccc3N3C(=N)[C@H](O)[C@@H]4c5ccccc5N1[C@@H]4[C@@H]32 | · | · | –[10 µM] | · | · | ·
O=S(=O)(NC1CCCC1)c1ccc(S(=O)(=O)N2CCc3ccccc32)cc1 | 11µM | – | –[10 µM] | ? | – | –
